The list is not random: actives were taken first. Their share in the collection is about 4%.
EBV LMP1 NFkB – Epstein-Barr LMP1 NF-kappaB reporter inhibition. LMP1-induced NF-kappaB luciferase reporter cells, luminescence. inhibition, % at 12.5 µM. 350,000 compounds, 0.69% hits. AID 504558; in the data active = inhibition above about 41%; inconclusive = no clear call, values can overlap the other calls
TWEAK-Fn14 inh – TWEAK-Fn14 signaling inhibition. TWEAK-stimulated Fn14 reporter cells, luciferase luminescence, 8 h. inhibition, % at 10 µM. 360,000 compounds, 2% hits; in the data active = inhibition above about 50%
Peg3 promoter – inhibitors of Peg3 promoter; HeLa PEG-Prom luciferase reporter, luminescence, overnight; inhibition, % at 20 µM; 360,000 compounds, 1.7% hits; AID 588405;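 active = inhibition of at least 50% at 20 µM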
HIF-2a inh – blocks HIF-2a reporter activity. 786-0 RCC cells HIF-2a reporter, luciferase luminescence, overnight. inhibition, % at 18.8 µM. 360,000 compounds, 0.72% hits;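 active = inhibition of the luminescence signal of 40% or more relative to plate controls, in a single-dose primary screen at 18.75 µM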
TRPM1 prom inh – MITF TRPM1 promoter inhibition in SK-MEL-5 cells; inhibition, % at 12.5 µM; SK-MEL-5 TRPM1 promoter luciferase, 24 h; 330,000 compounds, 0.83% hits;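 active = mean inhibition across replicates of 60% or more, whatever share of single replicates reaches that level; inconclusive = some that reach 60%, reason not given; inactive = mean inhibition across replicates below 60%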
TROY NFkB inh – inhibitors of TROY-dependent NF-kB signaling. Q293 LMP1-TROYcd NF-kB luciferase reporter, 4 h. inhibition, % at 10 µM. 360,000 compounds, 0.98% hits. AID 1347056;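 active = compounds whose plate-normalised and pattern-corrected inhibition of the luciferase reporter signal at the single screening dose is 50% or more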
Large screens that a line does not name were inactive.

O=C(NCCC1=CCCCC1)c1ccc(F)cc1	TWEAK-Fn14 inh 53.8
CCSc1nnc(NC(=O)CCn2c(=O)oc3ccccc32)s1	EBV LMP1 NFkB 79.2
CCCCNCc1nc2ccccc2c(=O)[nH]1	none
COc1cccc(-c2cc(NC=O)c3ncc(-c4cccc(C(=O)N(C)C)c4)n3c2)c1	none (no result: EBV LMP1 NFkB, TRPM1 prom inh)
Cc1ccc(Cl)c(NC(=O)COC(=O)c2cc[n+]([O-])cc2)c1Cl	none
CCN(CC)S(=O)(=O)c1ccc(OC)c(NC(=S)Nc2cccc(C)c2C)c1	none
Cc1cc(C)cc(NC(=O)c2cnn(-c3ccccc3)c2C2CCNCC2)c1	none
N/C(=N\OC(=O)c1cc([N+](=O)[O-])ccc1Cl)c1cccnc1	Peg3 promoter 62
O=C1CCC(=O)N1CN(C(=O)c1ccco1)c1ccc(Cl)c(Cl)c1	none
CC(=O)c1cccc(NC(=O)c2ccc3c(c2)CCN3S(=O)(=O)c2ccccc2)c1	TWEAK-Fn14 inh 73.8
O=C(NCc1cc(Br)cc(Br)c1OC(=O)c1ccccc1[N+](=O)[O-])c1ccccc1	TWEAK-Fn14 inh 55
C=C1C(=O)C=C2CN(C(=O)c3ccccc3)[C@@](Cc3ccc(F)cc3)(C(=O)OC)[C@@H]12	EBV LMP1 NFkB 93.7, TWEAK-Fn14 inh 104.8, Peg3 promoter 99.4, HIF-2a inh 97.2, TRPM1 prom inh 99.3, TROY NFkB inh 80.9
Cc1ccc(S(=O)(=O)c2c(N)n(CCCO)c3nc4ccccc4nc23)cc1	TROY NFkB inh 64
C/C(=N/Nc1ccc(C(=O)c2c(C)cc3ccccn23)cc1[N+](=O)[O-])c1ccc(O)cc1	TWEAK-Fn14 inh 53
COc1cccc2cc(-c3csc(NC(=O)CCC(=O)NCCCN4CCC(C)CC4)n3)c(=O)oc12	TWEAK-Fn14 inh 59
CCCCC(C(=O)O)C(C)CC(=O)NNC(=O)c1ccco1 (stereo not given)	none
Cc1cccc(NC(=O)CSc2nc(C)c(CC(=O)c3ccc(Br)cc3)c(C)c2C#N)c1C	Peg3 promoter 71, TRPM1 prom inh 76
COc1ccccc1NS(=O)(=O)c1cccc(NC(=O)Nc2ccc(Cl)cc2)c1	TWEAK-Fn14 inh 84, TROY NFkB inh 59
CCOC(=O)N1c2ccccc2Sc2ccccc21	none
Cc1cccn2c1nc(=S)n2C(=O)c1ccco1	none
Cc1cc(NC(=O)C2CCCC2)nc2c1c(=O)oc1ccccc12	none
CCc1ccccc1NC(=O)N1CCCc2ccccc21	TWEAK-Fn14 inh 53, TROY NFkB inh 78
CCOc1cc(/C=C(/NC(C)=O)C(=O)O)cc(Cl)c1OCc1ccc(Br)cc1	none
COc1ccc2[nH]c(=O)c(CN(CCO)S(=O)(=O)c3ccc(C)cc3)cc2c1	none
NC(=O)c1ncn([C@@H]2O[C@H](CO)[C@@H](O)[C@H]2O)n1	EBV LMP1 NFkB 63.2
CCOc1ccccc1N1CCN(c2ncnc3scc(-c4ccc(OC)cc4)c23)CC1	Peg3 promoter 59.1, TROY NFkB inh 58.6
C/C(=N\Nc1nc(-c2ccccc2)cs1)c1cccs1	none
CCN(CC)CCNC(=O)C1CCN(S(=O)(=O)c2c(C)noc2/C=C/c2ccccc2F)CC1	TRPM1 prom inh 77.3
O=C(SCC(O)C(O)CS)c1cccs1 (stereo not given)	none
O=C(Nc1cccc(Cl)c1)Nc1cccc(C(=O)O)c1	EBV LMP1 NFkB 42.5
O=C(Nc1nc(-c2ccccn2)cs1)c1ccc(-c2ccccc2F)o1	Peg3 promoter 68
O=C(Nc1ccccc1)c1ccccc1Oc1ccc(C(F)(F)F)cc1[N+](=O)[O-]	Peg3 promoter 56
Clc1ccccc1-c1ncnc2ccc(Br)cc12	none
COCCn1c(C)cc(C(=O)COC(=O)C23CC4CC(CC(O)(C4)C2)C3)c1C	EBV LMP1 NFkB 41.7, TWEAK-Fn14 inh 76.0, TROY NFkB inh 65.0
COc1ccc(-c2cc3nc(C)c(CCC(=O)NCc4ccco4)c(C)n3n2)c(OC)c1	none
CCOC(=O)/C=C/C(=O)Nc1ccc(S(=O)(=O)Nc2c(C)cc(C)cc2C)cc1	TROY NFkB inh 50.3
COc1cccc(-c2cn3nc(C)c(C)nc3n2)c1	none
COc1cc(/C=C2\CC/C(=C\c3cc(OC)c(O)c(OC)c3)C2=O)cc(OC)c1O	TWEAK-Fn14 inh 80, Peg3 promoter 105, TRPM1 prom inh 68
CCCCn1c(Nc2ccccc2)nc2ccccc21	none
CN(CCc1ccccc1)C(=O)c1ccc(NC(=O)Cc2cccc(NC(=O)C3CCN(C(=O)c4ccccc4)CC3)c2)cc1	none

Bioassay records deposited in PubChem BioAssay by several laboratories.
